According to the supplement of paper PMC10849652:
The full data set covers some 7,900 targets. This sample favours those with a hit. About 0.6% of all pairs of compound and target were hits. Unmarked numbers belong to inactive results.

Columns and labels:
Assay in all cases: log2 fold change, soluble protein after heating vs DMSO (PISA); higher = thermal stabilisation; K562 cells, 10 uM, 30 min; active = over 0.2 and 3.5 SD of the protein, either way, in both replicates (recomputed)
volasertib = compound: CC[C@@H]1C(=O)N(C)c2cnc(Nc3ccc(C(=O)N[C@H]4CC[C@H](N5CCN(CC6CC6)CC5)CC4)cc3OC)nc2N1C(C)C [volasertib]
Outline: (§1)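 K562 cells at 2×10^6 cells/mL were exposed to 10 μM compound for 30 min, then aliquots were heated for 3 min across 48°C-58°C, pooled, and extracted in PBS containing 0.5% NP-40 at 4°C. The supernatant after 21,000xg for 90 min was taken as soluble protein and measured by TMTpro 16plex LC-MS/MS with channel sums equalised. Thermal stability is reported relative to control samples, with values from duplicates. Fold changes are given on a log2 scale.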

[1] = compound: CC[C@H](C)N1C=C(C2=C(C=C(C=C21)C3=CN=C(C=C3)N4CCNCC4)C(=O)NCC5=C(C=C(NC5=O)C)C)C
Outline: as §1

epoxomicin = compound: CC[C@H](C)[C@@H](C(=O)N[C@@H]([C@@H](C)O)C(=O)N[C@@H](CC(C)C)C(=O)[C@]1(CO1)C)NC(=O)[C@H]([C@@H](C)CC)N(C)C(=O)C [epoxomicin]
Outline: as §1

[2] = compound: CCn1c(C(=O)N(C2CC2)C2CC2)cc2c3c(ncn3C)c(Nc3cc(C)n(C)n3)nc21
Outline: as §1

[3] = compound: CCn1cc(-c2ccnc3[nH]c(-c4cccc(CN(C)C)c4)cc23)c(-c2ccc(NC(=O)N(C)C)cc2)n1
Outline: as §1

[4] = compound: CN(C)CC(=O)Nc1ccc2[nH]c(=O)c3ccccc3c2c1
Outline: as §1

rosiglitazone = compound: CN(CCOC1=CC=C(C=C1)C[C@H]2C(=O)NC(=O)S2)C3=CC=CC=N3 (racemic) [rosiglitazone]
Outline: as §1

[5] = compound: CN1C2=C(C3=C1C(=O)N(N=C3)CC4=CC(=CC=C4)N)SC(=C2)S(=O)C
Outline: as §1

[6] = compound: CN1CCC(CNc2ccc3ncc(-c4cccc(OC(F)(F)F)c4)n3n2)CC1
Outline: as §1

saracatinib = compound: CN1CCN(CCOc2cc(OC3CCOCC3)c3c(Nc4c(Cl)ccc5c4OCO5)ncnc3c2)CC1 [saracatinib]
Outline: as §1

sotrastaurin = compound: CN1CCN(c2nc(C3=C(c4c[nH]c5ccccc45)C(=O)NC3=O)c3ccccc3n2)CC1 [sotrastaurin]
Outline: as §1

alvocidib = compound: CN1CC[C@H](c2c(O)cc(O)c3c(=O)cc(-c4ccccc4Cl)oc23)[C@H](O)C1 [alvocidib]
Outline: as §1

Tubastatin A = compound: CN1CCc2c(c3ccccc3n2Cc2ccc(C(=O)NO)cc2)C1 [Tubastatin A]
Outline: as §1

[7] = compound: CNC(=O)C1=CC=CC=C1NC2=NC(=NC=C2Cl)NC3=C(C=C(C=C3)N4CCOCC4)OC
Outline: as §1

defactinib = compound: CNC(=O)c1ccc(Nc2ncc(C(F)(F)F)c(NCc3nccnc3N(C)S(C)(=O)=O)n2)cc1 [defactinib]
Outline: as §1

[8] = compound: CNc1nc(-c2ccc3c(N)n[nH]c3c2)cc(N2C[C@@H](C(=O)NC3CCCCC3)CC[C@H]2C)n1
Outline: as §1

[9] = compound: COC(=O)[C@H](CCSC)NC(=O)C1=C(C=C(C=C1)NC[C@H](CS)N)C2=CC=CC=C2
Outline: as §1

[10] = compound: CC[C@@H]1C(=O)N(C)c2cnc(Nc3ccc(C(=O)NC4CCN(C)CC4)cc3OC)nc2N1C1CCCC1
Outline: as §1

rucaparib = compound: CNCc1ccc(-c2[nH]c3cc(F)cc4c3c2CCNC4=O)cc1 [rucaparib]
Outline: as §1

encorafenib = compound: COC(=O)N[C@@H](C)CNc1nccc(-c2cn(C(C)C)nc2-c2cc(Cl)cc(NS(C)(=O)=O)c2F)n1 [encorafenib]
Outline: as §1

Sequence of UniProt Q04637 (Q04637 whole entry, looked up): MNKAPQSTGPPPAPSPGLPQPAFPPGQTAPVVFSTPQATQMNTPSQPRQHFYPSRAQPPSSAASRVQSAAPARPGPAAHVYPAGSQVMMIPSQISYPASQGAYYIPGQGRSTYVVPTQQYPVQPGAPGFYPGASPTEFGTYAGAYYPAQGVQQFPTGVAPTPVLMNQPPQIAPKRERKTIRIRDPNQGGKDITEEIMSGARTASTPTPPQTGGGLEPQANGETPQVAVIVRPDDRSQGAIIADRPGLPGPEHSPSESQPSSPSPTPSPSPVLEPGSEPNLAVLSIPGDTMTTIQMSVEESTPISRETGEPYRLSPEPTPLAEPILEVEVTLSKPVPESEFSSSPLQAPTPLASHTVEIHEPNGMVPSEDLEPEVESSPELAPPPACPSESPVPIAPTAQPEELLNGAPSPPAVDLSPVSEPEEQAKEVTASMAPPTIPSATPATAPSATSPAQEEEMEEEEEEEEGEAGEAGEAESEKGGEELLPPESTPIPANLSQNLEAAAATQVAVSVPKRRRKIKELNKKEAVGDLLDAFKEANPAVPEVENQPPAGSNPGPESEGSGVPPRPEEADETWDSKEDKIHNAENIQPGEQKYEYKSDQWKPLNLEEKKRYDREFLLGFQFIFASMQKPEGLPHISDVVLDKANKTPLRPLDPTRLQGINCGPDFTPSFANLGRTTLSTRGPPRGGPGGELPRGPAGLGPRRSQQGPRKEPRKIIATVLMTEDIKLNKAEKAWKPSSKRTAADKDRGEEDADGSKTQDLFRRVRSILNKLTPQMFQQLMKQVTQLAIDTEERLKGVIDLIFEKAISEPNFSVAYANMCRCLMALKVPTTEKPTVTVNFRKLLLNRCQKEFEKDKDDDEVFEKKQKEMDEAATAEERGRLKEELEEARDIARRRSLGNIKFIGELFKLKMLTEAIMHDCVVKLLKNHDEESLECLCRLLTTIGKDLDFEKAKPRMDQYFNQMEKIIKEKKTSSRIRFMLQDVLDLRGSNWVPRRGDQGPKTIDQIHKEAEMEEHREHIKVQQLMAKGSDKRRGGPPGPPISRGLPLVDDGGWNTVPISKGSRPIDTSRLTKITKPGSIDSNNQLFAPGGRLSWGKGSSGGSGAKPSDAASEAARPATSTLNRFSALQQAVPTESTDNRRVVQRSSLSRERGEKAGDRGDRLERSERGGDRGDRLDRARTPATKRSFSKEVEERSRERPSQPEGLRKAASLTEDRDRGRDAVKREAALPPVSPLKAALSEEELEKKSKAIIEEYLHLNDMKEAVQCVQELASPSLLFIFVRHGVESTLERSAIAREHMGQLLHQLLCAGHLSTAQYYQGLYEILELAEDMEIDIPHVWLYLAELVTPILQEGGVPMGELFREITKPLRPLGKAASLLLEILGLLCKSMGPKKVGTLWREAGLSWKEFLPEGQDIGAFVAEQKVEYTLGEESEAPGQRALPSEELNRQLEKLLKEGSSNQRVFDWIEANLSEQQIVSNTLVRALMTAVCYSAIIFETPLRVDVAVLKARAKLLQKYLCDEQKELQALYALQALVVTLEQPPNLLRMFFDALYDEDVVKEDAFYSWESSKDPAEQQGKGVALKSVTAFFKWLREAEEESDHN
Sequence of UniProt Q6P1L5 (Q6P1L5 whole entry, looked up): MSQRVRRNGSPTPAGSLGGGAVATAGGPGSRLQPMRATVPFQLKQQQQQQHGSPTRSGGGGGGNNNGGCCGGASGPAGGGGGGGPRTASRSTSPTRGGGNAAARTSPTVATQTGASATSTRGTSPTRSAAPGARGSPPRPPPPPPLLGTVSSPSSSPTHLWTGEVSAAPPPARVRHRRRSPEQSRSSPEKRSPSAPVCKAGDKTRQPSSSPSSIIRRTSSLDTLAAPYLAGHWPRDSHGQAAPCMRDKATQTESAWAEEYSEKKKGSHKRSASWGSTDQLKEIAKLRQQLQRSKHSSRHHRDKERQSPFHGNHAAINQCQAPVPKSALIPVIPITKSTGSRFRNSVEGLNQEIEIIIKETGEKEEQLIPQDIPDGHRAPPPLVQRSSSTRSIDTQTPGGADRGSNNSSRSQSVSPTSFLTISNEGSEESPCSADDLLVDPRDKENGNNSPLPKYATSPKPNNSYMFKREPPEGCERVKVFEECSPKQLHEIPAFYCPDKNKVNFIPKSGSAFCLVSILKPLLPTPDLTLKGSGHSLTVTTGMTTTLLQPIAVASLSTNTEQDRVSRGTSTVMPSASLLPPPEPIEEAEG
Sequence of UniProt P50548 (P50548 whole entry, looked up): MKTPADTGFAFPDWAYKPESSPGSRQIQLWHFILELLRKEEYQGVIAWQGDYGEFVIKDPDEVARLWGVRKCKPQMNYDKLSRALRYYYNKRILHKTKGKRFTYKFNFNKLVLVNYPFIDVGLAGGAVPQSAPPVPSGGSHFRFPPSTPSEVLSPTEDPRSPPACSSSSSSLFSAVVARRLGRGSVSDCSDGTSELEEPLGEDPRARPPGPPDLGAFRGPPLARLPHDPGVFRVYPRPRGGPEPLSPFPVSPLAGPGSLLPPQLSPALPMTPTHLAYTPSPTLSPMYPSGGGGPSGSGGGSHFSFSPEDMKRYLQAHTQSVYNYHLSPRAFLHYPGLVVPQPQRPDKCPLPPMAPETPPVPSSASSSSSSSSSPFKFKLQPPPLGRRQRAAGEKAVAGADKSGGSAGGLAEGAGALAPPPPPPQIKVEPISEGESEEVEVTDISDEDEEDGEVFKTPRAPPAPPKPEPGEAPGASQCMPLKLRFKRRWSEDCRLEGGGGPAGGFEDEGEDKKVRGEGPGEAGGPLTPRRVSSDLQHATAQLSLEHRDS
Sequence of UniProt Q15910 (Q15910 whole entry, looked up): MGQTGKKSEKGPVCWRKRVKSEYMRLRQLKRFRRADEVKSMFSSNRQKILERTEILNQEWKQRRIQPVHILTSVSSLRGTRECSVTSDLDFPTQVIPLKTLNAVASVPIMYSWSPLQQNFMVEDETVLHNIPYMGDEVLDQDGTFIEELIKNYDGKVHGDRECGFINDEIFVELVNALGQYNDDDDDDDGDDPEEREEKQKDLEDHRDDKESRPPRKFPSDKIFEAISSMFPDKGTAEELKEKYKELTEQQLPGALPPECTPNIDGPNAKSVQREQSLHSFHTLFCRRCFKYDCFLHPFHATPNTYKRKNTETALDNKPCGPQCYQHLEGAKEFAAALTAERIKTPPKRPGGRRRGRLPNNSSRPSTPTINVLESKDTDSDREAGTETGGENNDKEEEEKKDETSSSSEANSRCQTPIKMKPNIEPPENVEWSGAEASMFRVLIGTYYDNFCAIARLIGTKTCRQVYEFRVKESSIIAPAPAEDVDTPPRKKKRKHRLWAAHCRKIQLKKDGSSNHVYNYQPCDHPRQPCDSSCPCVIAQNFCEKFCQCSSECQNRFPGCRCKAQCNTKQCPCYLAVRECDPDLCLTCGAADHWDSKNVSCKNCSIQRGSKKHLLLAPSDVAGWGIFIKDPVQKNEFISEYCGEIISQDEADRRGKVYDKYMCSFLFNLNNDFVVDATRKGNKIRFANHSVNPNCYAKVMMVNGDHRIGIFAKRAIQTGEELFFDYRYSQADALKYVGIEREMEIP
Sequence of UniProt Q8TEH3 (Q8TEH3 whole entry, looked up): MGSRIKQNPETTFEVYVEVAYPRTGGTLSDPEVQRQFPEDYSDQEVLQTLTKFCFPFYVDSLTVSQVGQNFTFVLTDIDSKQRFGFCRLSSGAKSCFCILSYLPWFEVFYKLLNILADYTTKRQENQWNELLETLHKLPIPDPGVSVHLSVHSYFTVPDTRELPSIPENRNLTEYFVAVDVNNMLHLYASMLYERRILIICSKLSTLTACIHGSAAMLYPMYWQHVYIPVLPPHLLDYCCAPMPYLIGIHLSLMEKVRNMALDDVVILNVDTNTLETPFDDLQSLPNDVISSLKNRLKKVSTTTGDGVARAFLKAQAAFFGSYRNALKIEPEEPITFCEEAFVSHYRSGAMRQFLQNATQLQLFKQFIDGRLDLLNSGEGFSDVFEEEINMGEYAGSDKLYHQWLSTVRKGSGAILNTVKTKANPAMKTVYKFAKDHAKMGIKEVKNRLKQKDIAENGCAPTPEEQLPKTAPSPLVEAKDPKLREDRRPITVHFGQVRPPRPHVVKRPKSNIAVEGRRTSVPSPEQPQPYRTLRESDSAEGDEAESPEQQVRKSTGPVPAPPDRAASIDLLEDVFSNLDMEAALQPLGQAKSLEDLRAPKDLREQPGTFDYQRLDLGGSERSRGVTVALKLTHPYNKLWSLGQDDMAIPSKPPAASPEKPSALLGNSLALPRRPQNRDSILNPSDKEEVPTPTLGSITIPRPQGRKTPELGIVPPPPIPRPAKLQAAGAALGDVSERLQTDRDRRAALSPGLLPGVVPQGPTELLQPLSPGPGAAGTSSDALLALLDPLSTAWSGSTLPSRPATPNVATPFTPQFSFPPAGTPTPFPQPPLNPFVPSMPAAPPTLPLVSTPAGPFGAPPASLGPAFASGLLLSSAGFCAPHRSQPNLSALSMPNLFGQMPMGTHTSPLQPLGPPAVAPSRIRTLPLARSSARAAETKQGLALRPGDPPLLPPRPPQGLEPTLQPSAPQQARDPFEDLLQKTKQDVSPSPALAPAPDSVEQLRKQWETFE
Sequence of UniProt Q9BV94 (Q9BV94 whole entry, looked up): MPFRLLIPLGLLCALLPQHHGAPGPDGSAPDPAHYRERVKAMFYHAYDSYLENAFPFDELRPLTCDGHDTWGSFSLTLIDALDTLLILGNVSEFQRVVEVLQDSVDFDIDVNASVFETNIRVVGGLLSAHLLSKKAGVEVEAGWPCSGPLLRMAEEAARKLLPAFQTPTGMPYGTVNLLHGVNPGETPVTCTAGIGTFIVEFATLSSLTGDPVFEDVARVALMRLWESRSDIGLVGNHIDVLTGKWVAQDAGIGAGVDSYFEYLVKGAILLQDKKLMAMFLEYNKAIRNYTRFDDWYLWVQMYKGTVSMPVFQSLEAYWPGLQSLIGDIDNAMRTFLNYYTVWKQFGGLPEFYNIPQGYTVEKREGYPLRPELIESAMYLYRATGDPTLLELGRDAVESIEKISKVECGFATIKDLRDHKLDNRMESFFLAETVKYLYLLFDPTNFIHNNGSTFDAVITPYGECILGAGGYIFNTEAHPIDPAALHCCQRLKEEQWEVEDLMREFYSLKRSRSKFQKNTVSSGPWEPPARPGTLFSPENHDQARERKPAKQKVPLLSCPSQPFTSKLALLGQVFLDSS

Row | Target | log2 fold change (volasertib) | log2 fold change [1] | log2 fold change (epoxomicin) | log2 fold change [2] | log2 fold change [3] | log2 fold change [4] | log2 fold change (rosiglitazone) | log2 fold change [5] | log2 fold change [6] | log2 fold change (saracatinib) | log2 fold change (sotrastaurin) | log2 fold change (alvocidib) | log2 fold change (Tubastatin A) | log2 fold change [7] | log2 fold change (defactinib) | log2 fold change [8] | log2 fold change [9] | log2 fold change [10] | log2 fold change (rucaparib) | log2 fold change (encorafenib)
1 | EDEM2 (UniProt Q9BV94) | -0.159 | -0.035 | -0.006 | 0.033 | -0.087 | -0.001 | -0.077 | -0.003 | 0.161 | -0.23 | -0.05 | -0.028 | 0.022 | -0.016 | 0.036 | 0.079 | 0.105 |  |  | 
2 | ERF (UniProt P50548) |  |  | 0.068 | 0.033 | -0.052 |  |  |  | 0.319 |  | -0.058 |  | 0.377 | 0.069 |  |  |  |  |  | 
3 | DENND1A isoform 6 (UniProt Q8TEH3) | -0.856 (active) |  |  |  |  | 0.112 | -0.041 |  |  |  |  |  | -0.018 |  | -0.081 |  | -0.024 |  |  | 
4 | FAM117B (UniProt Q6P1L5) |  |  | 0.021 | -0.211 | 0.012 | 0.11 |  | -0.072 | 0.017 | -0.004 |  | -0.117 | 0.084 | -0.035 | -0.494 | -0.223 | -0.341 | -0.054 | -0.013 | -0.092
5 | EIF2AK1 (UniProt Q9BQI3) | -0.142 |  | 0.13 | 0.001 | 0.034 | -0.121 | -0.025 | 0.006 | -0.082 | 0.073 | 0.095 | 0.072 | 0.128 | 0.002 | -0.008 | -0.09 | 0.04 |  |  | 
6 | DHRS13 (UniProt Q6UX07) |  | 0.139 |  | -0.135 | -0.077 | 0.225 |  | 0.143 | 0.098 | -0.03 | -0.17 | -0.139 | 0.105 | 0.024 | -0.032 | 0.174 | -0.114 | 0.157 | 0.188 | 0.021
7 | EIF4G1 (UniProt Q04637) |  |  |  |  | 0.062 | 0 |  | 0.224 | -0.552 (active) | -0.112 |  | 0.047 | 0.006 |  | -0.08 | -0.017 | 0.014 |  |  | 
8 | EZH2 isoform 2 (UniProt Q15910) | -0.259 |  | 0.131 | -0.173 |  | 0.022 | 0.243 | 0.155 |  | -0.043 | 0.001 | -0.18 | 0.119 | 0.011 | -0.207 | 0.217 | -0.302 |  |  | 
9 | DNAJB1 (UniProt M0R128) |  |  |  |  |  | -0.038 | 0.223 |  |  |  |  | 0.082 | -0.058 |  | -0.073 |  | 0.18 |  |  | 
